# Screening results from PubChem BioAssay.
# MEKK2 mut-MEK5: signal of MEK5 binding to mutant human MEKK2 PB1 domain; percent response, % at 10 µM; AID 1530; 290,000 tested, 0.35% active; bead flow cytometry, Alexa488-MEK5 binding to MEKK2 mutant; in the data active = percent response above about 24%, passing the limit was not always enough
# PREPL inhibitor: inhibits the human prolyl oligopeptidase-like enzyme. inhibition, % at 5.96 µM. recombinant PREPL, fluorescence polarization activity-based probe. Q4J6C6. 320,000 tested, 0.68% active. AID 2751; in the data active = inhibition above about 43%;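 also: 0% = enzyme with DMSO and 100% = wells lacking enzyme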
# UBC13 polyUb: human UBC13 polyubiquitination inhibition; P61088; 330,000 tested, 0.47% active; inhibition, % at 20 µM; UBC13 polyubiquitin chain formation, TR-FRET; in the data active = inhibition above about 45%, passing the limit was not always enough
# Target sequence (P61088 whole entry, looked up): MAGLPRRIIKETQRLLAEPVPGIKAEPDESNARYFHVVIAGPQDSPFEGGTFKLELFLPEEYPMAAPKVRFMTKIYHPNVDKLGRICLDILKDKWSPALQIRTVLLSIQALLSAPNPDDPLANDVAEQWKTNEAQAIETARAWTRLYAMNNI
# MEKK3 PB1 HTS: raises or lowers MEK5 binding to the human MEKK3 PB1 domain; Q99759; bead-based flow cytometry, Alexa488-MEK5 binding to MEKK3; actives lie on both sides; 0 = blocked by unlabeled MEK5, 100 = vehicle; binding response (% of control), % at 10 µM; 290,000 tested, 1.4% active; AID 1529;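 active = binding response more than 3 SD above or below the average of its plate-row segment, actives on both sides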;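 also: Alexa488 bead fluorescence after subtracting the streptavidin-only scavenger bead signal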
# MEKK2 WT-MEK5: raises or lowers MEK5 binding to wildtype human MEKK2 PB1 domain | binding response (% of control), % at 10 µM | 290,000 tested, 1.1% active | bead flow cytometry, Alexa488-MEK5 binding to MEKK2 WT; actives lie on both sides | Q9Y2U5; in the data active = binding response below about 67% or above about 130%
# ATG4B inh: blocks human ATG4B protease cleavage of LC3 substrate | Q9Y4P1 | ATG4B cleavage of LC3-PLA2, NBD-HPC fluorescence, 1 h | inhibition, % at 8.33 µM | 340,000 tested, 0.51% active; in the data active = inhibition above about 40%
# Target sequence (Q9Y4P1 whole entry, looked up): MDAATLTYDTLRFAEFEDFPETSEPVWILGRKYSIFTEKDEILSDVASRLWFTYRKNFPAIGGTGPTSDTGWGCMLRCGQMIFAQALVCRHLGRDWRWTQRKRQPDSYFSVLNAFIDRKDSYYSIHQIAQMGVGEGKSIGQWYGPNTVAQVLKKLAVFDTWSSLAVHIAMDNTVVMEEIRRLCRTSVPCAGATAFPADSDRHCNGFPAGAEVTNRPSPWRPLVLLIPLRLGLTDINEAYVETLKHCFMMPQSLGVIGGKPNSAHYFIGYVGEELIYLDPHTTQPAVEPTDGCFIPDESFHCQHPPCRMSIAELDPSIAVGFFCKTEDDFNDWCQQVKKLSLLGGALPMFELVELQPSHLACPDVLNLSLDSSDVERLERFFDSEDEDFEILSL
# MEKK2wt confirm: raises or lowers MEK5 binding to wildtype human MEKK2, retest; 5,900 tested, 2.4% active; binding response (% of control), % at 10 µM; shares compounds with MEKK3 PB1 HTS; bead flow cytometry, Alexa488-MEK5 binding to MEKK2 WT; actives lie on both sides; in the data active = binding response below about 16% or above about 210%; inactive = in between
# MEKK2mut confirm: signal of MEK5 binding to mutant human MEKK2, retest | shares compounds with MEKK3 PB1 HTS | bead flow cytometry, Alexa488-MEK5 binding to MEKK2 mutant | percent response, % at 10 µM | 5,900 tested, 2% active | AID 1893; in the data active = percent response mostly above about 71%, no sharp cut-off; inactive = mostly below about 38%;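 also: higher means compound restores mutant binding toward wildtype level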
# MEKK3 confirm: confirmation of inhibitors of MEK5 binding to human MEKK3 | bead flow cytometry, Alexa488-MEK5 binding to MEKK3; active compounds read low | binding response (% of control), % at 10 µM | shares compounds with MEKK3 PB1 HTS | 5,900 tested, 1.8% active | AID 1894;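 active = binding response below 72% of control, or above a set upper limit, though filed actives all read lower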;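 also: 100% = DMSO only wells and 0% = binding blocked by excess unlabeled MEK5; lower values mean stronger disruption of MEK5 binding to MEKK3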
# The depositor's hits bear a star; x = no result given; [ ] = remark or other dose. Most compounds without a hit are left out; they make up all but 3.1% or so of the library.
SMILES,MEKK2 mut-MEK5,PREPL inhibitor,UBC13 polyUb,MEKK3 PB1 HTS,MEKK2 WT-MEK5,ATG4B inh,MEKK2wt confirm,MEKK2mut confirm,MEKK3 confirm
Nc1cc2c(cc1Cl)-c1ccc([N+](=O)[O-])cc1C2=NO,x,x,x,x,x,-4,x,x,x
COCCN(C(=O)Nc1ccc(OC)cc1OC)C1CCN(C(C)C)CC1,-8,0,2,81*[inhibitor],91,11,99,-4,95
O=C(NCCCN1CCOCC1)C(=O)N/N=C/c1ccccc1,-1,1,5,157*,106,-12,98,-4,100
CCOc1ccc(C(=O)COC(=O)CNC(=O)C2CCCCC2)cc1,x,11,-5,x,x,-10,x,x,x
C/C(=N\NC(=O)Cc1c(C)[nH][nH]c1=O)c1ccc(Cl)c(Cl)c1,-2,4,-2,100,99,1,x,x,x
CCOC(=O)CCCNC(=O)COC(=O)CCC(=O)c1ccc(F)cc1,-20,-1,-2,2.0*[inhibitor],2.0*[inhibitor],-7,96,0,100
CCN1C(=O)c2cccc3c(S(=O)(=O)NCCCN4CCOCC4)ccc1c23,6,5,0,125*,124,-3,105,5,106
O=C(CCN1C(=O)C2CC=CCC2C1=O)Nc1nccs1 (stereo unspecified),3,6,9,103,105,-5,x,x,x
Cc1nn(-c2cc(N3CCCCCC3)ccc2[N+](=O)[O-])c(=O)c2ccccc12,0,-8,-17,105,98,1,x,x,x
Cc1ccc(C(=O)N2CC(C)CC(C)C2)cc1NC1=NC2CS(=O)(=O)CC2S1 (stereo unspecified),2,-8,-1,102,100,-4,x,x,x
Cc1ccc(CSc2nnc(-c3ccc(NS(=O)(=O)c4ccccc4)cc3)o2)cc1,3,-15,-11,21*[inhibitor],26*[inhibitor],10,100,-8,102
COc1cccc(C(=O)Nc2cc(NC(=O)c3cccs3)ccc2C)c1,4,9,-5,111,104,18,x,x,x
CC(=O)Nc1cc(C(=O)N(C)Cc2ccco2)ccc1Sc1ccc(Cl)cc1,1,7,-1,142*,108,2,98,-3,102
COc1ccc(-c2nn(-c3ccccc3C)cc2CNCCc2cnc[nH]2)cc1F,-6,2,2,112,149*,17,161,22,105
Cc1ccc(S(=O)(=O)NCCc2cccs2)cc1,21,7,1,128*,121,-15,108,1,106
Cc1cccc(NC(=O)CCN2CCN(C)CC2)c1,2,-3,-6,106,105,2,x,x,x
CC(=O)N1CCN2C(=O)C1CCCC(=O)c1cc(C)ccc12 (stereo unspecified),5,-6,12,48*[inhibitor],64,-6,103,0,99
COc1ccccc1CNCCS(=O)(=O)NN1CCOCC1,x,x,x,x,x,7,x,x,x
CCOc1cc(C(=S)N2CCCCC2)ccc1OCC(=O)NCc1ccccc1,-8,23,3,75*[inhibitor],87,-6,107,7,106
C=CC(=O)Nc1cccc(N(C)c2ccnc(Nc3ccc(N4CCN(C)CC4)cc3)n2)c1,x,x,x,x,x,1,x,x,x
CCOC(=O)CNC(=O)CSc1nnc(Cn2cnc3ccccc32)n1C,6,-4,-2,126*,118,-14,103,2,102
CC1(C)CC(O)(CNCc2ccc3c(c2)OCO3)CCO1 (stereo unspecified),-14,10,-13,2.0*[inhibitor],3.0*[inhibitor],-17,94,-7,94
COc1ccc(CNC(=O)C(c2ccncc2)N(C(=O)Cc2cccs2)c2ccc(C)cc2)cc1 (stereo unspecified),-11,15,3,81*[inhibitor],86,-30,107,10,104
S=C(NCCN1CCOCC1)Nc1ccc(Nc2ccccc2)cc1,2,27,-8,103,106,-2,x,x,x
O=C(NCc1cccnc1)c1ccccc1[N+](=O)[O-],3,11,4,102,101,-6,x,x,x
SMILES,MEKK2 mut-MEK5,PREPL inhibitor,UBC13 polyUb,MEKK3 PB1 HTS,MEKK2 WT-MEK5,ATG4B inh,MEKK2wt confirm,MEKK2mut confirm,MEKK3 confirm
Cc1ccc(NC(=O)CN2C(=O)N/C(=C/c3ccc(C)s3)C2=O)cc1,1,-7,-14,129*,104,-3,98,0,103
Cc1ccc(-c2n[nH]c(=S)n2/N=C/c2ccc(C)o2)cc1,1,-7,8,151*,111,-5,105,1,105
CC(C)C(OC(=O)C1=Cc2ccccc2OC1)C(=O)NCC1CCCO1 (stereo unspecified),x,x,x,x,x,0,x,x,x
CCN(CC)CCC(O)(c1ccc2c(c1)OCO2)c1cc(OC)c(OC)c(OC)c1 (stereo unspecified),x,x,x,x,x,1,x,x,x
CCOC(=O)C1CCN(C(=O)CCc2ccc(S(=O)(=O)NCC(C)C)cc2)CC1,26*,-3,-3,114,113,1,117,4,102
CC1(CC(=O)N/N=C/c2cc(Br)c(O)cc2O)OCCO1,4,11,-11,101,102,-3,x,x,x
Cc1ccc(N/C(CSC(N)=O)=N\S(=O)(=O)c2ccc(C)cc2)cc1,6,-7,-2,128*,121,-6,98,-5,100
Cc1ccc(Cn2cc(/C=N/Nc3ccc([N+](=O)[O-])cn3)c3ccccc32)cc1,15,12,-69,98,53*[inhibitor],-10,100,-4,98
CC[C@]12C(=O)N(C)C[C@H]([C@@H]3C(=O)N(C)C(=O)[C@@H]31)N2C(=O)c1ccc(F)cc1,x,x,x,x,x,-5,x,x,x
CN(Cc1ccccc1)C(=O)[C@@H]1CCCN1S(=O)(=O)c1ccc(Cl)cc1,-1,9,4,101,96,1,x,x,x
O=C(Nc1ccc(NC(=O)c2ccncc2)cc1)c1ccncc1,5,-8,-1,106,100,x,x,x,x
COc1cc(O)c(C(CC(=O)N2CCCC2)c2ccc3c(c2)OCO3)c(OC)c1 (stereo unspecified),-13,3,-2,96,94,-3,x,x,x
CC(NC(=O)C(C)(C)C)c1nc2ccccc2n1C (stereo unspecified),-16,3,-4,0.0*[inhibitor],0.0*[inhibitor],-3,108,7,101
COc1cccc(NC(=O)c2nc3ncccn3n2)c1,-18,3,16,2.0*[inhibitor],2.0*[inhibitor],-4,105,3,102
CCCn1c(-c2cccs2)nc2ccccc21,0,10,6,97,97,10,x,x,x
